Assay results from PubChem BioAssay (NCI).
The panel holds about 83,000 compounds, 20% with a hit somewhere; the sample as a whole holds those more often.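 In brief: 96-well plates, 48 h treatment, single concentration, percent growth endpoint.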 A number with no mark means an inactive call. Calls of active or inactive are those of the source. How the source made its calls: active means growth percent below 10; inactive means the rest.

The compounds below were run on HL-60(TB) leukemia (assay: NCI-60 one-dose screen, 48 h (100 = growth as untreated, 0 = no growth, -100 = all killed)). Settings: 10 µM unless noted.
In the case of `CN(C)c1ccc(/C=N/N=C(N)N)cc1`, the growth is reported as 59.2%.
`c1nc2ccc(-c3cc4ccc5[nH]ncc5c4c4c3CCCC4)cc2[nH]1` was tested, and the growth was 30.9%.
In the case of `O=C(Nc1c2ccccc2nc2ccccc12)c1ccccc1CN1C(=O)c2ccccc2C1=O`, the growth is reported as 38.9%.
`O=C1/C(=C/c2ccc(F)cc2)C=C(c2ccccc2)N1CCc1ccccc1` showed a growth of 81%.
Work on `COC(c1ccccc1)C(Br)C(=O)c1ccccc1` (stereo unspecified) yielded a growth of 79.1%.
For `CO[C@H]1C[C@@H]2CC[C@@H](C)[C@@](O)(O2)C(=O)C(=O)N2CCCC[C@H]2C(=O)O[C@H]([C@H](C)C[C@@H]2CC[C@@H](O)[C@H](OC)C2)CC(=O)[C@H](C)/C=C(\C)[C@@H](O)[C@@H](OC)C(=O)[C@H](C)C[C@H](C)\C=C/C=C/C=C/1C`, the growth was 16.5%.
With `N[C@@H](CCCCNCC(=O)O)C(=O)O` the growth was 106%.
For `COc1ccc(Nc2ccnc(NCCNc3ccnc4cc(Cl)ccc34)n2)cc1`, the growth was 39%.
Work on `Clc1cn2cc(-c3ccc(Cl)c(Cl)c3Cl)nc2s1` yielded a growth of 85.3%.
Compound `CCC(C)CC(CC)NCCN1CCN(C(CC)CC(C)CC)C1=S` (stereo unspecified) has a growth of 39.8%.
`O=C(O)c1ccc(-n2cc(/C=N/Nc3ccccc3)c(-c3ccc(F)cc3F)n2)cc1` gave a growth of 15.1%.
`Cc1cc(CO)c(O)c(CO)c1` gave a growth of 80.5%.
Work on `O=C1Nc2ccc(Cl)cc2/C1=N/N=C/c1c[nH]c2ccccc12` yielded a growth of 95.5%.
In the case of `O=C1NC(=S)NC(=O)C1=Cc1cn(Cc2ccccn2)c2ccccc12`, the growth is reported as 32.5%.
`CCCC(C)(C)COC(=O)c1cccc(N)c1` was tested, and the growth was 57.8%.
`O=S(=O)(O)c1ccc(N=NSc2ccc3ccccc3c2)cc1` gave a growth of 98.8%.
`COc1ccc(CSc2nnc(SCC(=O)Nc3ccc(Cl)cc3)s2)cc1` gave a growth of 56.9%.
`O=C1c2ccccc2C2(c3ccc(O)cc3)c3ccccc3Oc3cccc1c32` (stereo unspecified) was tested, and the growth was 1.45% (active).
With `CC/C=C\C[C@@H]1C/C=C2/C(=O)C=C[C@H]2C/C=C\CCCC(=O)O1` the growth was -26% (active).
Compound `CCN(CC)N=Nc1nn(C(=O)Nc2ccc(Cc3ccccc3)cc2)c2ccc(Cl)cc12` has a growth of 60.4%.
For `CCOC(=O)CNC(=O)Nc1ccc(Oc2ccc(NC(=O)NCC(=O)OCC)cc2)cc1`, the growth was 108%.
With `COCCOCCOCc1n(Cc2ccc3ccccc3c2)c2ccccc2[n+]1Cc1ccc2ccccc2c1` the growth was -53.5% (active).
For `COc1cc2c(c(OC)c1OC)-c1ccc(NN(C(=O)c3ccccc3)C(=O)c3ccccc3)c(=O)cc1[C@@H](NC(C)=O)CC2` (tested in a mixture with another compound), the growth was -1.35% (active).
With `CC1=C(SCCC(=O)OC(C[Se]C2=C(C)C(=O)c3ccccc3C2=O)C(=O)NC(C)(C)C)C(=O)c2ccccc2C1=O` (stereo unspecified) the growth was 8.81% (active).
`CSc1nc2c(c(=O)n1C)C(c1ccccc1)C1=C(N2)/C(=C/c2ccccc2)CCC1` (stereo unspecified) gave a growth of 12.8%.
`COc1cc(C)c(Cc2cnc(N)nc2N)cc1OC` was tested, and the growth was 129%.
With `O=[N+]([O-])c1ccc(O)c2ncccc12` the growth was -4.85% (active).
Work on `CC(C)N(Cc1ccccc1)c1c(Cl)ssc1=O` yielded a growth of 113%.
In the case of `COC1=CC(c2ccc[nH]2)=N/C1=C\c1[nH]c(C)c(C(=O)CCCCC(=O)NC(C)(C)C)c1C`, the growth is reported as 3.43% (active).
`CNC(=O)Nc1ccc(-c2ccc3ncnc(Nc4cccc(Cl)c4)c3c2)cc1` gave a growth of 76.2%.
With `COc1cccc2c1C(=O)c1c(O)c3c(c(O)c1C2=O)C[C@@](O)(/C(C)=N/NC(=O)c1cccc([N+](=O)[O-])c1)C[C@@H]3OC1CC(N)C(O)C(C)O1` (stereo partly specified) the growth was -45.1% (active).
For `COC(=O)/C(CCC=C(C)C)=C1\[C@@H](OC(C)=O)C[C@@]2(C)[C@H]1CC(=O)[C@H]1[C@@]3(C)CC[C@H](NCc4ccccc4)[C@@H](C)[C@@H]3CC[C@@]12C`, the growth was 84.7%.
In the case of `COc1cc(C(=O)O/N=C(\N)Cc2cccc3ccccc23)cc(OC)c1OC`, the growth is reported as -37.4% (active).
Compound `NS(=O)(=O)c1ccc(N2N=C(c3ccc(Br)cc3)CC2c2cn(-c3ccccc3)nc2-c2ccc(Cl)cc2)cc1` (stereo unspecified) has a growth of 89.6%.
With `CN(C)c1nc(-c2cccs2)n2nc(-c3ccco3)cc2n1` the growth was 95.3%.
For `O=Nc1c(-c2c(O)[nH]c3ccc([N+](=O)[O-])cc23)[nH]c2ccc(O)cc12`, the growth was 3.67% (active).
